Data as given in PMC7862700, “An all-to-all approach to the identification of sequence-specific readers for epigenetic DNA modifications on cytosine”.

These sequences were tested against T1, ETV2 (Homo sapiens, UniProt O00321 1-342) (assay: DAPPL (digital affinity profiling via proximity ligation, sequencing); 10 mM Tris-HCl pH 7.5, 50 mM NaCl, 1 mM DTT, 4% glycerol, room temperature, 30 min; GST-TFs on glutathione beads, 16-mer random dsDNA library, 0.1% formaldehyde crosslink after washing; high values mean tight binding). Details: protein: recombinant; tags: N-terminal GST; dsDNA, one strand shown.
T1 sequence: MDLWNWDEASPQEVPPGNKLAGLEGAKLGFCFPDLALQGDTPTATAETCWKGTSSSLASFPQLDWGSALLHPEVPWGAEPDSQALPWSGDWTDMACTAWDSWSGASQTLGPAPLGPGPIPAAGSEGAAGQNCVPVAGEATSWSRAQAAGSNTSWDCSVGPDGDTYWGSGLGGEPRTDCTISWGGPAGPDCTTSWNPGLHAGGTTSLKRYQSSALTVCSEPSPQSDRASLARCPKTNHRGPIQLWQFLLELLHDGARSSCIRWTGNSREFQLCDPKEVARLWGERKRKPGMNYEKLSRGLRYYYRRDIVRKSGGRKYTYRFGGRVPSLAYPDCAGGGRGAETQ
In short: (§1)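 Human transcription factors fused to GST were expressed in yeast, captured on glutathione beads, given DNA barcodes and pooled with a GST-only negative control. Pools were incubated with 200 nmole of a 16-mer random double-stranded DNA library in Tris/NaCl/DTT/glycerol buffer at room temperature for 30 min. They were then washed, crosslinked with 0.1% formaldehyde, proximity-ligated (BsaI/T4 ligase, 1 h, 37 °C), PCR-amplified and sequenced on an Illumina NextSeq500. Binding signal is each 6-mer's read frequency for a factor divided by its frequency for the GST control.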

Sequence | binding signal
TCAGCC | 1.03 fold enrichment (6-mer frequency, TF over GST control)
CAAGCT | 1.02 fold enrichment (6-mer frequency, TF over GST control)
CGCGGC | 1.01 fold enrichment (6-mer frequency, TF over GST control)
TCGTTA | 1.08 fold enrichment (6-mer frequency, TF over GST control)
GCCGTC | 1.03 fold enrichment (6-mer frequency, TF over GST control)
TGGCCA | 1.02 fold enrichment (6-mer frequency, TF over GST control)
ATGCGT | 1.18 fold enrichment (6-mer frequency, TF over GST control)
CACACC | 1.03 fold enrichment (6-mer frequency, TF over GST control)
TTGACG | 1.23 fold enrichment (6-mer frequency, TF over GST control)
TGATTG | 1.06 fold enrichment (6-mer frequency, TF over GST control)
TGTCAA | 1 fold enrichment (6-mer frequency, TF over GST control)
GTCGAC | 1.02 fold enrichment (6-mer frequency, TF over GST control)
ACTGTC | 1.1 fold enrichment (6-mer frequency, TF over GST control)
CATGGC | 1.04 fold enrichment (6-mer frequency, TF over GST control)
CCATGG | 1.05 fold enrichment (6-mer frequency, TF over GST control)
ACTCGG | 1.03 fold enrichment (6-mer frequency, TF over GST control)
CGGCCC | 1.19 fold enrichment (6-mer frequency, TF over GST control)
TGGCGT | 1.05 fold enrichment (6-mer frequency, TF over GST control)
CGTACG | 1.19 fold enrichment (6-mer frequency, TF over GST control)
GCGTTG | 1.01 fold enrichment (6-mer frequency, TF over GST control)
GTGGCA | 1.07 fold enrichment (6-mer frequency, TF over GST control)

What follows are sequences tested against T2, ELF3 (Homo sapiens, UniProt P78545 1-371) in the same assay as above. Details: protein: recombinant; tags: N-terminal GST; dsDNA, one strand shown.
T2 sequence: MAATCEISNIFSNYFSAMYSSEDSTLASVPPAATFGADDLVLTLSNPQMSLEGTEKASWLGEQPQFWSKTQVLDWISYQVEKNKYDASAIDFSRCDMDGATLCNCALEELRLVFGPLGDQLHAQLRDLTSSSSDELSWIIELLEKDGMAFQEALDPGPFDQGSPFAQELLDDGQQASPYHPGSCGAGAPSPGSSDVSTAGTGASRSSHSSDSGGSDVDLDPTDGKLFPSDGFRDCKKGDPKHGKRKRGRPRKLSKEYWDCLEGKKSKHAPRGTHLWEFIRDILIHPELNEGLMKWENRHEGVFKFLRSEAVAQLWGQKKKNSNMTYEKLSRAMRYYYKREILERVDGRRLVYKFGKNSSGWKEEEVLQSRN
In short: as §1

Sequence | binding signal
TCAGCC | 1 fold enrichment (6-mer frequency, TF over GST control)
GATACA | 1.08 fold enrichment (6-mer frequency, TF over GST control)
TGTGAT | 1.14 fold enrichment (6-mer frequency, TF over GST control)
GCCGTC | 1.17 fold enrichment (6-mer frequency, TF over GST control)
TGGCCA | 1.04 fold enrichment (6-mer frequency, TF over GST control)
ATGCGT | 1.07 fold enrichment (6-mer frequency, TF over GST control)
CACACC | 1.02 fold enrichment (6-mer frequency, TF over GST control)
TTGACG | 1.21 fold enrichment (6-mer frequency, TF over GST control)
TGATTG | 1.05 fold enrichment (6-mer frequency, TF over GST control)
TGTCAA | 1.15 fold enrichment (6-mer frequency, TF over GST control)
ACTGTC | 1.01 fold enrichment (6-mer frequency, TF over GST control)
AGTTTT | 1.01 fold enrichment (6-mer frequency, TF over GST control)
GTTTGT | 1.07 fold enrichment (6-mer frequency, TF over GST control)
ACTCGG | 1.03 fold enrichment (6-mer frequency, TF over GST control)
CGTACG | 1.01 fold enrichment (6-mer frequency, TF over GST control)
ATTGAG | 1 fold enrichment (6-mer frequency, TF over GST control)
CACCCA | 1.14 fold enrichment (6-mer frequency, TF over GST control)
GACGAC | 1.06 fold enrichment (6-mer frequency, TF over GST control)
AATGTG | 1.07 fold enrichment (6-mer frequency, TF over GST control)

Each sequence was assayed against CRX (Homo sapiens, UniProt O43186 1-299) in the same assay as above. Details: protein: recombinant; tags: N-terminal GST; dsDNA, one strand shown.
Chain of CRX (O43186 whole entry): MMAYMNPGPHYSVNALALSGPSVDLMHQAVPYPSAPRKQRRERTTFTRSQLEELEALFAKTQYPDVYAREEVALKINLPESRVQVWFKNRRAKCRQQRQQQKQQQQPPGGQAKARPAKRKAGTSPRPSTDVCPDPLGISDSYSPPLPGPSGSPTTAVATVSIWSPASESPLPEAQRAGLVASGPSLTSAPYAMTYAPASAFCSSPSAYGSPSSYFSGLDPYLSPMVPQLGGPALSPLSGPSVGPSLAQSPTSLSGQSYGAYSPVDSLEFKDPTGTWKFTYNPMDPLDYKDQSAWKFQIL
In short: as §1

Sequence | binding signal
TCAGCC | 1.17 fold enrichment (6-mer frequency, TF over GST control)
CAAGCT | 1.1 fold enrichment (6-mer frequency, TF over GST control)
TGTGAT | 1.12 fold enrichment (6-mer frequency, TF over GST control)
TCGTTA | 1.1 fold enrichment (6-mer frequency, TF over GST control)
TTGACG | 1.01 fold enrichment (6-mer frequency, TF over GST control)
ATTGAG | 1.11 fold enrichment (6-mer frequency, TF over GST control)

What follows are sequences tested against ETV1 (Homo sapiens, UniProt P50549 1-477) in the same assay as above. Details: protein: recombinant; tags: N-terminal GST; dsDNA, one strand shown.
Chain of ETV1 (P50549 whole entry): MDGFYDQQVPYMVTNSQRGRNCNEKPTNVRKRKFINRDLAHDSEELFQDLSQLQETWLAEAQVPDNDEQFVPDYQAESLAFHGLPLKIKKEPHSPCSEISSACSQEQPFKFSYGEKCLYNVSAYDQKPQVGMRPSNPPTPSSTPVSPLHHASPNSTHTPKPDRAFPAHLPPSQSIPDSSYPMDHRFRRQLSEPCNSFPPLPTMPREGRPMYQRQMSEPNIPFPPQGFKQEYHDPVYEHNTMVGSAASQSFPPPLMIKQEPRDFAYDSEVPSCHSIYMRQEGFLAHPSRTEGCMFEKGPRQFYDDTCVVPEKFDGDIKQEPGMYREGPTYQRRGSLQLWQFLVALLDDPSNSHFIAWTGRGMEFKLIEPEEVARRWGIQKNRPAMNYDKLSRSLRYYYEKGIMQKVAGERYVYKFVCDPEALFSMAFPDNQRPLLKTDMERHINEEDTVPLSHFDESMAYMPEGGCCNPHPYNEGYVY
In short: as §1

Sequence | binding signal
TCAGCC | 1.02 fold enrichment (6-mer frequency, TF over GST control)
GATACA | 1.06 fold enrichment (6-mer frequency, TF over GST control)
CAAGCT | 1.04 fold enrichment (6-mer frequency, TF over GST control)
TGTGAT | 1.08 fold enrichment (6-mer frequency, TF over GST control)
ATGCGT | 1.02 fold enrichment (6-mer frequency, TF over GST control)
CACACC | 1.14 fold enrichment (6-mer frequency, TF over GST control)
TGATTG | 1.1 fold enrichment (6-mer frequency, TF over GST control)
TGTCAA | 1.06 fold enrichment (6-mer frequency, TF over GST control)
GTCGAC | 1 fold enrichment (6-mer frequency, TF over GST control)
ACTGTC | 1 fold enrichment (6-mer frequency, TF over GST control)
GTTTGT | 1.04 fold enrichment (6-mer frequency, TF over GST control)
ACTCGG | 1.03 fold enrichment (6-mer frequency, TF over GST control)
CGTACG | 1.1 fold enrichment (6-mer frequency, TF over GST control)
ATTGAG | 1.01 fold enrichment (6-mer frequency, TF over GST control)
GACGAC | 1.02 fold enrichment (6-mer frequency, TF over GST control)

The sequences below were run against T3, ERF (Homo sapiens, UniProt P50548 1-548) in the same assay as above. Details: protein: recombinant; tags: N-terminal GST; dsDNA, one strand shown.
T3 sequence: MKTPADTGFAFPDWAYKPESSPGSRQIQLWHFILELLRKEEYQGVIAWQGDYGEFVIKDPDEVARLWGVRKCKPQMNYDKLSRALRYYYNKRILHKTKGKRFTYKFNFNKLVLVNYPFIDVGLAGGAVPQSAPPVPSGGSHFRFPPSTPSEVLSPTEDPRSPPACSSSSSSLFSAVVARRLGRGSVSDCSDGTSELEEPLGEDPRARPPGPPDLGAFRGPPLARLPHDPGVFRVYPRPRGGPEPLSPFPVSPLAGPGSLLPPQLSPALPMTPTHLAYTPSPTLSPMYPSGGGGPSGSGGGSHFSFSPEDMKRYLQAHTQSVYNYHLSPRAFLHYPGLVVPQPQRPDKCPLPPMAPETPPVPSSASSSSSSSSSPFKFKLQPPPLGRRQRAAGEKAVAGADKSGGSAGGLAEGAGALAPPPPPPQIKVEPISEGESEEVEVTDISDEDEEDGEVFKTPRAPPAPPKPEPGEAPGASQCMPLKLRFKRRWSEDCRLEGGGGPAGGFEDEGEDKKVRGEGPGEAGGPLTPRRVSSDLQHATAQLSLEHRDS
In short: as §1

Sequence | binding signal
TGGCCA | 1.06 fold enrichment (6-mer frequency, TF over GST control)
ATGCGT | 1.01 fold enrichment (6-mer frequency, TF over GST control)
CACACC | 1.02 fold enrichment (6-mer frequency, TF over GST control)
TTGACG | 1.27 fold enrichment (6-mer frequency, TF over GST control)
GACTGC | 1.03 fold enrichment (6-mer frequency, TF over GST control)
TGATTG | 1.13 fold enrichment (6-mer frequency, TF over GST control)
TGTCAA | 1.07 fold enrichment (6-mer frequency, TF over GST control)
GTCGAC | 1.07 fold enrichment (6-mer frequency, TF over GST control)
ACCGTT | 1.05 fold enrichment (6-mer frequency, TF over GST control)
AGTTTT | 1.09 fold enrichment (6-mer frequency, TF over GST control)
GTTTGT | 1.06 fold enrichment (6-mer frequency, TF over GST control)
GCCGCA | 1.07 fold enrichment (6-mer frequency, TF over GST control)
ACTCGG | 1.04 fold enrichment (6-mer frequency, TF over GST control)
CGGCCC | 1.01 fold enrichment (6-mer frequency, TF over GST control)
CGTACG | 1.04 fold enrichment (6-mer frequency, TF over GST control)
ATTGAG | 1.02 fold enrichment (6-mer frequency, TF over GST control)
CACCCA | 1.06 fold enrichment (6-mer frequency, TF over GST control)
AATGTG | 1.01 fold enrichment (6-mer frequency, TF over GST control)
GCGTTG | 1.12 fold enrichment (6-mer frequency, TF over GST control)

These sequences were tested against T4, ETV3L (Homo sapiens, UniProt Q6ZN32 1-361) in the same assay as above. Details: protein: recombinant; tags: N-terminal GST; dsDNA, one strand shown.
T4 sequence: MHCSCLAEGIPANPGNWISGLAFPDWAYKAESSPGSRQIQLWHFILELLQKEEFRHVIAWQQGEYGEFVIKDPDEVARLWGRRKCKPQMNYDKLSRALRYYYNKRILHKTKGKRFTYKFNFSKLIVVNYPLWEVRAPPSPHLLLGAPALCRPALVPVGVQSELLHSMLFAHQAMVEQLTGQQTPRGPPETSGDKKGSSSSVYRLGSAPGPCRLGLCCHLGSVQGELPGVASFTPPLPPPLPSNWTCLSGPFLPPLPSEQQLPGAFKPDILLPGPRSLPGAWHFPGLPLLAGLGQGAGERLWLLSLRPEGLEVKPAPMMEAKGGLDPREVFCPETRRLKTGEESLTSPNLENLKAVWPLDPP
In short: as §1

Sequence | binding signal
TCAGCC | 1.02 fold enrichment (6-mer frequency, TF over GST control)
GATACA | 1.05 fold enrichment (6-mer frequency, TF over GST control)
CAAGCT | 1.05 fold enrichment (6-mer frequency, TF over GST control)
CGCGGC | 1.01 fold enrichment (6-mer frequency, TF over GST control)
TGTGAT | 1.01 fold enrichment (6-mer frequency, TF over GST control)
TCGTTA | 1.01 fold enrichment (6-mer frequency, TF over GST control)
TGGCCA | 1.04 fold enrichment (6-mer frequency, TF over GST control)
ATGCGT | 1.1 fold enrichment (6-mer frequency, TF over GST control)
CACACC | 1.02 fold enrichment (6-mer frequency, TF over GST control)
TTGACG | 1.12 fold enrichment (6-mer frequency, TF over GST control)
GACTGC | 1.02 fold enrichment (6-mer frequency, TF over GST control)
TGATTG | 1.09 fold enrichment (6-mer frequency, TF over GST control)
TGTCAA | 1.07 fold enrichment (6-mer frequency, TF over GST control)
CATGGC | 1.02 fold enrichment (6-mer frequency, TF over GST control)
GTTTGT | 1.06 fold enrichment (6-mer frequency, TF over GST control)
GCCGCA | 1.04 fold enrichment (6-mer frequency, TF over GST control)
CCATGG | 1.02 fold enrichment (6-mer frequency, TF over GST control)
CGTACG | 1.08 fold enrichment (6-mer frequency, TF over GST control)
GACGAC | 1.03 fold enrichment (6-mer frequency, TF over GST control)
GCGTTG | 1.03 fold enrichment (6-mer frequency, TF over GST control)
